High-throughput results deposited in PubChem by Milwaukee Institute for Drug Discovery.
Cy5 interf NS3h: counter-screen for HCV NS3 helicase inhibitors: fluorescence interference | Cy5-dT15 DNA with NS3h; actives lie on both sides; signal over control mean, under 1 quenches | fluorescence interference ratio at 100 µM | hit rate 6% among 16,000 | AID 720488;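 active means compound fluorescence over control fluorescence at most 0.8, a quencher, or at least a set upper limit, an enhancer; inactive means ratio between 0.8 and the set upper limit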
NS3h inh CB: hepatitis C NS3 helicase inhibition, primary screen; NS3h Cy5-dT15 DNA binding, fluorescence polarization; inhibition, % at 100 µM; hit rate 1.6% among 16,000;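 active means inhibition above the average over every tested compound plus 3 SD, cut at about 40% in these data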
NS3h confirm: confirmation of hepatitis C virus NS3 helicase inhibitors. inhibition, % at 100 µM. shares compounds with NS3h inh CB. NS3h binding to Cy5-dT15 DNA, fluorescence polarization. hit rate 20% among 240;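 active means percent inhibition of 50% or more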
SSB-DNA FP CB: E. coli SSB-DNA binding inhibition, NS3h counter-screen; shares compounds with NS3h inh CB; inhibition, % at 100 µM; E. coli SSB binding Cy5-dT15, fluorescence polarization; hit rate 40% among 240; AID 720486;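 active means inhibition of at least 50%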;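 further: displacers lower Cy5 polarization so higher inhibition means more SSB displaced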
Target sequence (P0AGE0 whole entry, looked up): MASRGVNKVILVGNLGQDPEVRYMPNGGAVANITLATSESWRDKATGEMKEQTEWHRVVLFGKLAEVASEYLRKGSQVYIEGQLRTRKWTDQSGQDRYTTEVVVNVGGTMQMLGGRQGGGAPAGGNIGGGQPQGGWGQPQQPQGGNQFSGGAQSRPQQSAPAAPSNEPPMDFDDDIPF
Cy5 SSB interf: enhances or quenches Cy5-DNA fluorescence with E. coli SSB. AID 720487. Cy5-dT15/E. coli SSB fluorescence interference; actives lie on both sides. hit rate 8% among 240. fluorescence interference ratio at 100 µM. shares compounds with NS3h inh CB;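 active means fluorescence interference ratio at or above 1.2, signal boosting, or at or below 0.8, signal quenching; inactive means ratio between 0.8 and 1.2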;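 further: ratio of compound well signal to mean negative control signal so 1 means no effect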
Cy5 interf conf: confirmation counter-screen for HCV NS3 helicase inhibitors: fluorescence interference | shares compounds with NS3h inh CB | Cy5-dT15 DNA/NS3h fluorescence interference counterscreen | fluorescence interference ratio at 100 µM, hits read low | hit rate 44% among 240 | AID 720489;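 active means fluorescence interference ratio at or below 0.8 quencher or at or above a set limitenhancer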;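 further: ratio of compound fluorescence to mean of negative controls so 1 means no interference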
Active calls of the source: *; ! = not confirmed by another sample. The list is not random: actives were taken first. Their share in the collection is about 7.6%.

SMILES | Cy5 interf NS3h | NS3h inh CB | others
CCOc1ccc(N2C(=O)NC(=O)/C(=C\c3ccc(Sc4nc5ccccc5[nH]4)o3)C2=O)cc1 | 1 | 8
Cc1ccc(N2C(=O)NC(=O)/C(=C/c3ccc(-c4cccc(C(=O)O)c4)o3)C2=O)cc1 | 1.1 | 50* | NS3h confirm=89*;SSB-DNA FP CB=70*;Cy5 SSB interf=0.84;Cy5 interf conf=0.9
Cc1ccc(-c2ccc(C=C3C(=O)NC(=S)NC3=O)o2)cc1[N+](=O)[O-] | 0.92 | 42*
CN(C)c1ccc(C=C2C(=O)NC(=S)N(c3ccccc3F)C2=O)cc1 | 1 | 34
O=[N+]([O-])c1ccc(N2CCNCC2)cc1NCCc1ccccc1 | 0.78* | 10
Cc1cc(C=C2C(=O)NC(=O)NC2=O)c(C)n1-c1cccnc1 | 1.1 | 47* | NS3h confirm=-3;SSB-DNA FP CB=8;Cy5 SSB interf=1;Cy5 interf conf=0.76*
COc1cccc(C=C2C(=O)NC(=O)NC2=O)c1 | 0.98 | 32
O=C(Nc1ccc(Cl)cc1C(=O)c1ccccc1)c1ccc([N+](=O)[O-])cc1 | 0.95 | 10
O=P(Oc1ccccc1)(Oc1ccccc1)C(NCc1ccccc1)c1ccccc1 (configuration not stated) | 1 | 4
COC(=O)c1ccc(-c2ccc(C=C3C(=O)NC(=S)NC3=O)o2)cc1 | 1.1 | 18
COc1cccc(CN2CCN(Cc3ccc(C)cc3)CC2)c1 | 1.1 | -8
CSc1ccc(CN2CCN(Cc3ccc(Br)cc3)CC2)cc1 | 1 | -4
CCOC(=O)C(P(=O)(OCC)OCC)P(=S)(c1ccccc1)c1ccccc1 (configuration not stated) | 1 | -18
Cc1cc(C=C2C(=O)NC(=O)NC2=O)c(C)n1C | 0.93 | -2
COc1ccc2[nH]cc(CCN)c2c1 | 0.76* | 7
O=C(Cn1c[n+]([N-][N+](=O)[O-])cn1)Nc1ccc(NC(=O)Cn2c[n+]([N-][N+](=O)[O-])cn2)cc1 | 0.76* | -6
O=C1CC(=O)N(c2ccc(Cl)c(Cl)c2)C(=S)N1 | 0.62* | 19
O=c1oc2ccccc2c(O)c1C(c1cccc(F)c1)c1c(O)c2ccccc2oc1=O | 0.95 | 1
O=C1NC(=O)C(=Cc2ccccc2Cl)C(=O)N1 | 1.1 | 22
O=C1NC(=S)NC(=O)C1=Cc1ccc(-c2cc(Cl)c([N+](=O)[O-])cc2Cl)o1 | 0.88 | 25
O=[N+]([O-])c1ccc(NCCCO)c2ncccc12 | 0.93 | -14
COc1ccccc1N1C(=O)NC(=O)/C(=C\c2ccc(O)cc2)C1=O | 0.96 | 29
O=C1NC(=S)N(c2ccccc2)C(=O)/C1=C/c1ccc(-c2ccc(C(=O)O)c(Cl)c2)o1 | 1.1 | 68* | NS3h confirm=66*;SSB-DNA FP CB=95*;Cy5 SSB interf=0.84;Cy5 interf conf=0.93
O=C(NC(Oc1ccccc1Br)C(Cl)(Cl)Cl)c1ccco1 (configuration not stated) | 0.93 | 7
CCC1(CCC(C)C)C(=O)NC(=O)N(C(=O)c2ccc(F)cc2)C1=O (configuration not stated) | 1.1 | 6
SMILES | Cy5 interf NS3h | NS3h inh CB | others
O=C1NC(=S)N(c2ccc(Br)cc2)C(=O)/C1=C/c1ccc(-c2ccc(C(=O)O)cc2)o1 | 1 | 13
CC(Nc1ccc([N+](=O)[O-])c2cccnc12)c1ccc(Br)cc1 (configuration not stated) | 0.68* | 26
Cc1cc(OCC(N)=O)c2c3c(c(=O)oc2c1)CCC3 | 1.2 | 16
Cc1ccc(C2c3c(c4ccccc4oc3=O)Oc3c2c(=O)oc2ccccc32)cc1 | 1 | 2
CCCCC1(C)NCCN2C(=O)CSC21 (configuration not stated) | 1.1 | 3
CCCc1ccc(OCCNc2ccc([N+](=O)[O-])c3cccnc23)cc1 | 1 | 11
O=C1NC(=O)C(=Cc2ccc(-c3ccccc3C(=O)O)o2)C(=O)N1 | 1 | 68* | NS3h confirm=54*;SSB-DNA FP CB=25;Cy5 SSB interf=0.98;Cy5 interf conf=0.98
CCOc1cc(C=C2C(=O)NC(=S)NC2=O)ccc1OCc1c(C)no[n+]1[O-] | 1 | -4
Cc1ccc(N2C(=O)NC(=O)/C(=C\C=C\c3ccccc3)C2=O)cc1 | 0.91 | 14
COc1ccc(C=C2C(=O)NC(=S)NC2=O)c(OC)c1 | 0.78* | 11
CCN1C(=O)C(=Cc2ccc(N(CC)CC)cc2)C(=O)N(CC)C1=S | 2* | 55* | NS3h confirm=29;SSB-DNA FP CB=7;Cy5 SSB interf=1.2;Cy5 interf conf=1.4*
O=C(Nc1ccc(Cl)cc1C(=O)c1ccccc1)c1cncc(Br)c1 | 0.94 | 11
Cc1ccc(N2C(=O)/C(=C/c3ccc(-c4ccc(C(=O)O)cc4)o3)C(=O)NC2=S)cc1 | 0.99 | 50* | NS3h confirm=45;SSB-DNA FP CB=62*;Cy5 SSB interf=0.85;Cy5 interf conf=0.93
Cn1c(O)c(C=C2C=CC=N2)c(=O)[nH]c1=O | 0.89 | 14
